Test results as given in PubChem BioAssay AID624351 (Southern Research Specialized Biocontainment Screening …, 2012).
The campaign covered roughly 2,400 compounds. About 1,400 (58%) were called active. So high a share suggests a set chosen from earlier hits. The list shows a part of the results. Unmarked numbers belong to inactive results.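 How the source made its calls: active means inhibition of 30% or more at any tested dose; inconclusive means primary hits over the limit that were never retested; inactive means the rest.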

Assay: ADP Hunter readout inhibition without MgcRacGAP – biochemical, coupled enzyme counter-screen, artefact control for MgcRacGAP inhibitor project, dose response (AID 624351);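 further: signal is the ADP detection kit reading of free GDP without any GAP enzyme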;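 on inhibition: 0% = median positive control wells and 100% = median negative control wells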
Settings: fluorescence, no MgcRacGAP; series mostly up to 80 µM; inhibition: at the top concentration

For `Cc1ccc(/C=C2/C(=O)c3ccc(C(=O)O)cc3C2=O)o1`, which “inhibition” value is on record?
The value was -2.01%.

For `O=C(Oc1ccc(N(C(=O)c2ccncc2)S(=O)(=O)c2cccs2)cc1)c1ccncc1`, which “inhibition” value is on record?
Its value is 7.67%.

With `CN(C)CCCN1c2ccc(O)cc2Sc2ccc(Cl)cc21` as the molecule, how does the IC50 read?
The IC50 was 13.1 µM (active).

With `COc1ccc(CCNCCN2CCOCC2)cc1` as the molecule, how does the “inhibition” value read?
Its value is 22.7%.

With `CCOc1cc(/C=N/n2cnnc2)ccc1O` as the molecule, how does the IC50 read?
The IC50 was 34 µM (active).

For `COc1cc(C2NC(=O)C(C#N)=C(S)N2c2ccc(C)cc2)ccc1OC(C)C` (centres undefined), which “inhibition” value is on record?
Its value is 2.55%.

With `Cc1[nH]c2ccccc2c1-c1csc(NC(=O)CSCCO)n1` as the molecule, how does the “inhibition” value read?
The value was 19.5%.

Which IC50 does the source give for `Cc1cs/c(=N\N=C\c2ccc(O)cc2)n1Cc1ccco1` here?
Its IC50 is 25.9 µM (active).

For `CC1=CC(c2ccccc2)NC(=S)N1` (centres undefined), which “inhibition” value is on record?
The value was -6.82%.

Which “inhibition” value does the source give for `CCC1=NN2C(=N)/C(=C\c3ccc(SCc4ccco4)o3)C(=O)N=C2S1` here?
The value was 1.01%.

For `COC(=O)c1[nH]c2ccc(C)cc2c1NC(=O)Oc1ccccc1`, which “inhibition” value is on record?
Its value is 15.6%.

For `COc1ccc(NC(=O)/C(Cl)=C(/Cl)S(=O)Cc2ccccc2)cn1` (centres undefined), which “inhibition” value is on record?
Its value is 4.52%.

For `O=C(CN1CCN(c2ccc(O)cc2)CC1)NCC(=O)Nc1ccc(F)c(F)c1F`, which IC50 is on record?
Its IC50 is 61.8 µM (active).

For `Nc1ccc(Nc2nc(-c3ccncc3)cs2)cc1`, which IC50 is on record?
Its IC50 is 9.43 µM (active).

Which “inhibition” value does the source give for `CCOC(=O)c1sc2nc(CSc3ccccc3)nc(N3CCCN(C)CC3)c2c1C` here?
The value was 13.6%.

Which “inhibition” value does the source give for `c1ccc(CC2CCN(Cc3ccccn3)CC2)cc1` here?
Its value is 17.1%.

For `COc1ccc(-c2cc3ccccc3n2CC(O)CN2CCCCC2)cc1` (centres undefined), which “inhibition” value is on record?
Its value is 17.7%.

Which “inhibition” value does the source give for `Cc1ccc(N2C(S)=C(C#N)C(=O)NC2c2cccs2)cc1` (centres undefined) here?
The value was 5.26%.

For `O=c1nc2s/c(=C\c3ccc(-c4ccccc4[N+](=O)[O-])o3)c(=O)n2nc1-c1ccccc1`, which “inhibition” value is on record?
The value was -3.71%.

Which IC50 does the source give for `Nc1c(/C=C2/C=CC(=O)C(O)=C2)c(=O)nc2sc(CC(=O)N3CCOCC3)nn12` here?
Its IC50 is 67.8 µM (active).

With `O=C(Nc1ccccc1)c1cccc(-c2nnc(-c3ccccc3)o2)c1` as the molecule, how does the “inhibition” value read?
The value was 4.13%.

With `Cc1ccc(NCc2ccco2)cc1C` as the molecule, how does the “inhibition” value read?
The value was -4.65%.

For `COc1ccc2c(c1)-c1nc(/N=C/c3ccccc3O)sc1CC2`, which IC50 is on record?
Its IC50 is 32.7 µM (active).

For `O=[N+]([O-])/C=C/c1ccc2c(ccn2Cc2ccccc2)c1`, which “inhibition” value is on record?
The value was 0.07%.

For `CN1CCN(CCCN2c3ccccc3Sc3ccc(Cl)cc32)CC1`, which IC50 is on record?
Its IC50 is 83.1 µM (active).

Which “inhibition” value does the source give for `CC(C)n1cc(/C=N/Nc2ccc(Cl)c(C(=O)O)c2)c2ccccc21` here?
Its value is 26%.

Which “inhibition” value does the source give for `O=C(/C=C/c1ccco1)NC(=S)Nc1ccc(C(=O)O)cc1` here?
The value was -1.18%.

For `COc1ccccc1C1Nc2cccc3cccc(c23)N1`, which IC50 is on record?
The IC50 was 51.6 µM (active).

With `Cc1ccc(NCCCCO)cc1C` as the molecule, how does the IC50 read?
Its IC50 is 43.3 µM (active).

With `COc1cc2c(cc1OC)C1(CCCC1)C(N)=C2C#N` as the molecule, how does the IC50 read?
Its IC50 is 57.3 µM (active).

For `O=C(O)c1cc(N2N=C(C(F)(F)F)/C(=C/C=C/c3ccco3)C2=O)ccc1Cl`, which “inhibition” value is on record?
Its value is 12.8%.

Which IC50 does the source give for `CCOc1cc(/C=C2\SC(N)=NC2=O)ccc1O` here?
Its IC50 is 55.5 µM (active).

With `O=C(NC(=S)Nc1ccc(O)cc1)C1CCCC1` as the molecule, how does the IC50 read?
The IC50 was 31.8 µM (active).

For `Oc1ccc(NC(=S)Nc2ccccc2)cc1`, which IC50 is on record?
The IC50 was 55.5 µM (active).

Which “inhibition” value does the source give for `CCN(CC)c1ccc(S(=O)(=O)N2CCOCC2)cc1NC(=O)CN1CCN(Cc2ccccc2)CC1` here?
Its value is 21.5%.

Which IC50 does the source give for `Cc1cc(O)ccc1N/C=C1\CCCC1=O` here?
Its IC50 is 21 µM (active).

With `COc1ccc(OC)c(CN2CCSCC2)c1` as the molecule, how does the “inhibition” value read?
The value was -3.93%.

Which IC50 does the source give for `S=c1[nH]cc2cnccn12` here?
Its IC50 is 72.1 µM (active).

For `CS(=O)(=O)C1=NSC2=NC(=O)/C(=C\c3ccc(OC(=O)c4ccco4)c(Br)c3)C(=N)N21`, which “inhibition” value is on record?
The value was 5.54%.

Which IC50 does the source give for `C/C(=N\Nc1ccc(S(=O)(=O)N2CCCCC2)cn1)c1ccc(O)cc1` here?
Its IC50 is 20 µM (active).

With `Cc1c(C(=O)N/N=C/c2ccc(O)cc2)sc(=S)n1C` as the molecule, how does the “inhibition” value read?
The value was 19.2%.

For `Cc1cc(-c2ccccc2)nc(N/N=C/c2ccc(O)cc2O)n1`, which IC50 is on record?
Its IC50 is 61.3 µM (active).

Which “inhibition” value does the source give for `CC1Cc2ccccc2N1C(=O)CNCCCN(C)C` (centres undefined) here?
Its value is 25.2%.

For `CN(C)c1cc(NC(=O)CN2CCCC2)c2ccccc2n1`, which “inhibition” value is on record?
The value was 28.4%.

Which “inhibition” value does the source give for `COc1ccc(-n2c(SCC(=O)C(C)(C)C)nc3c(sc(=S)n3-c3ccccc3)c2=O)c(OC)c1` here?
The value was 4.76%.

For `CC(NCCCOc1cccc2ccccc12)c1ccccc1` (centres undefined), which “inhibition” value is on record?
Its value is 16.6%.

For `COc1cccc(Nc2nc(-c3ccc(O)cc3)cs2)c1`, which IC50 is on record?
The IC50 was 63.7 µM (active).

With `CCc1ccc(/C(C)=N/NC(=O)CNC(=O)/C=C/c2ccco2)cc1` as the molecule, how does the “inhibition” value read?
The value was -0.57%.

Which IC50 does the source give for `CCc1nc(Nc2ccc(O)cc2)c2oc3ccccc3c2n1` here?
The IC50 was 19.4 µM (active).

For `O=C(COC(=O)COc1ccc(Nc2ccccc2)cc1)NCc1ccco1`, which IC50 is on record?
Its IC50 is 79.9 µM (active).

For `O=C(CSc1ccc2ccccc2c1)N1CCN(c2ccc(O)cc2)CC1`, which IC50 is on record?
Its IC50 is 46.5 µM (active).

With `COc1ccc(N=C2NC(=O)/C(=C/c3ccc(O)c(OC)c3)S2)cc1` as the molecule, how does the IC50 read?
Its IC50 is 24.1 µM (active).

For `COc1ccc(NCC(O)COc2ccc(C(C)(C)C)cc2)cc1` (centres undefined), which “inhibition” value is on record?
Its value is 22.3%.

Which “inhibition” value does the source give for `O=C1C=CC2(O[C@H](c3ccccc3)[C@@H](c3ccccc3)O2)[C@H](Sc2ccccc2O)C1` here?
The value was -5.72%.

For `COc1cc(/C=N/n2cnnc2)ccc1OC(=O)c1cccnc1`, which “inhibition” value is on record?
The value was 8.47%.

With `CC(C)N(c1ccccc1)c1ccc(NC(=S)NCCN(C)C)cc1` as the molecule, how does the “inhibition” value read?
Its value is 9.78%.

Which IC50 does the source give for `CC(C)Oc1ccc(OCCn2c(=S)[nH]c3c(N)ncnc32)cc1` here?
The IC50 was 76.4 µM (active).

For `Nc1ccc2c(c1)Cc1cc(N)c(Br)cc1-2`, which IC50 is on record?
Its IC50 is 7.05 µM (active).

Which “inhibition” value does the source give for `CCOC(=O)/C(C#N)=C\c1c(OCC)n(CC)c2ccccc12` here?
The value was 11.6%.

Which IC50 does the source give for `CCOC(=O)Nc1ccc(OC(=O)Oc2ccc(NC(=O)OCC)cc2)cc1` here?
The IC50 was 41.3 µM (active).

Which IC50 does the source give for `CN1/C(=C\C=N\NC(=O)c2ccc(O)cc2)C(C)(C)c2ccccc21` here?
Its IC50 is 74.4 µM (active).

Which IC50 does the source give for `COc1cc(/C=N/NC(=O)C(C)n2nnc3ccccc32)ccc1O` (centres undefined) here?
Its IC50 is 23.6 µM (active).

For `COc1ccc(C2NC(c3ccc(OC)cc3OC)C(C)C(=O)C2C)c(OC)c1` (centres undefined), which “inhibition” value is on record?
The value was 19.7%.

With `CCOC(=O)N1CCC(N2CCN(S(=O)(=O)c3ccc4ccccc4c3)CC2)CC1` as the molecule, how does the “inhibition” value read?
Its value is 11.1%.

Which “inhibition” value does the source give for `O=C(CNC1CCCCCC1)Nc1ccccc1N1CCOCC1` here?
The value was 13.8%.

Which IC50 does the source give for `COc1ccc(/C=N/Nc2nc3ccccc3[nH]2)cc1OC` here?
The IC50 was 73.8 µM (active).

Which IC50 does the source give for `COCCCNc1nc(=S)[nH]c2cc(OC)c(OC)cc12` here?
Its IC50 is 74.1 µM (active).

For `O=C(O)c1cccc2cccc(-c3c4ccc(=O)c(O)c-4oc4c(O)c(O)ccc34)c12`, which “inhibition” value is on record?
Its value is -17.4%.

Which IC50 does the source give for `C/C(=N\Nc1nc2ccccc2[nH]1)c1cccs1` here?
The IC50 was 28.4 µM (active).

Which IC50 does the source give for `O=C(CSc1nnnn1-c1ccc(F)cc1)c1ccc(O)c(O)c1` here?
The IC50 was 77.2 µM (active).

With `Cc1cccc(C)c1OCCCCN1CCNCC1` as the molecule, how does the “inhibition” value read?
Its value is 22.1%.

Which IC50 does the source give for `CCOc1cc(/C=N/NC(=O)C(C)Sc2ccccn2)ccc1O` (centres undefined) here?
Its IC50 is 44.5 µM (active).

Which IC50 does the source give for `CCOc1cc(CNc2ccc(N3CCCCC3)cc2)cc(Br)c1OCC(=O)NC(C)(C)C` here?
The IC50 was 20.4 µM (active).

With `COc1ccc(NC(=O)/C(Cl)=C(/Cl)S(=O)Cc2ccc(Cl)cc2)cn1` (centres undefined) as the molecule, how does the “inhibition” value read?
The value was 1.96%.
